The text below walks through data of PubChem BioAssay AID1508600 (Functional Genomics Laboratory (NCATS/FGL), 2020).

The whole screen tested about 53,000 sequences, of which about 3,700 (7%) were called active. Many of the other results were omitted from the sample, so actives are more common in it than they were. Values without a mark were called inactive.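 The calls were made as follows: active = gene knockdowns whose robust z-score for IL-1 alpha signal is at least 2 or at most -2, so actives lie on both sides; inactive = the rest.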

A short description of this experiment: Components of the Cytosolic LPS Sensing Pathway: Gene Identification via Genome-wide siRNA Screen.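 Also: robust z of the log signal after scaling to non-targeting control siRNA wells of the plate.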 The following applies: RAW264.7 macrophages, IL-1a HTRF, actives lie on both sides, screened at 100 nM (by protocol), cells primed 5 h with Pam3CSK4 first. Put shortly:
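Supernatant IL-1a by HTRF from RAW264.7 cells primed with Pam3CSK4 (5 hours) and transfected with LipidA (24 hour) after 48h siRNA knockdown at 100 nM; cell viability checked with CellTiter-Glo.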
(TR-FRET usually uses a lanthanide donor and a delayed reading to cut background.)
As to GGACUUCAGUGAGGAUCAATT against Scg5, the z-score was 0.866. Take CCCUGUAUAUAUUUGCUGATT against Clca3a2: the z-score is 2.78 (active).

In the case of GGUUACUAGAUGUAUUUUGTT against Ppp3cb, the z-score was -0.785.

CCUUAGUAACAGCACUAGCTT against Lrfn2: the z-score is -0.228. The same measure for GGUGGAGUUUAAACUUACATT against Atp4b: 5.64 (active); for GGAUAAAUGGUACAUUCAGTT against Coa7: 0.958; for GCCAUGUUCUUUGCUCCCATT against Pigl: -1.8. With GGAAAAUGCCUCAAGACUUTT against Wdr5b, the z-score was -0.0565. As for GCUGGCUUUGAUUUAUGGATT against Prkar1a, the z-score is 5.06 (active).

As to GGAAGACAGGCAUAAAAAATT against Slc41a2, the z-score was -1.38. The same measure for GCUCUGAUAUUCUCAUCAATT against Olfr39: 1.25. Consider GGUCAUCAUGAGCCCAUGUTT against Olfr1341, for which the z-score was -1.72. The same measure for GGCCUAGACAUACAUGAAATT against Bnip3l: 2.93 (active); for GGUAGAAUUGUGAUCUCAGTT against Bco2: -0.411.

Take GGCUGCAUCUAUAACAUAATT against Olfr611: the z-score is -0.767. Turning to CCUGAAUGACCUAGGGCCUTT against Adam8, the z-score is 0.286. GGCAUUCCUCUUGAAUAUUTT against Dck: the z-score was -0.805. Take GGAAGAUGGAGAUCAGACGTT against Foxd4: the z-score is -0.498. For CCAGGAAUCAGUCUAUACUTT against Lrrc15, the z-score was 1.45.

With CCCACUAAGGAACAAAUUGTT against Tex24, the z-score is 0.297.

As for GCAUUAAUUGCUUCUCUUATT against Nup155, the z-score is -2.35 (active).

For GGGUCCUCUGAAAGUUACCTT against Fndc5, the z-score was 0.497. Regarding GGAGAAGAUCACAAGAGGGTT against Slc35b1, the z-score is -0.736. As to GGAACAUUGACCAGAUAGUTT against Ankrd44, the z-score was -1.44. For GGUUAUGUGUUCCAUAGAUTT against Pcdhb13, the z-score was 0.248.

Take AUAGUGGAACCCUUUGUACTT against Olfr1195: the z-score is -0.832. Take GGCUCGACUUGGAGAAAAGTT against Atg13: the z-score was 0.0439. GCAUUAUGUCAGUAGCUCATT against Snrpb: the z-score was -3.47 (active). For GCAUCAUUUUAACACUUCUTT against Tubd1, the z-score was -0.0435. As to CGUUUGAUACCAAAGAUUUTT against Onecut3, the z-score is -1.12. The same measure for GGUGGUUACACAAGGAACATT against Phgdh: -0.314; for GGAUCAAAGGAAGAAGGGCTT against Zbtb24: -0.00585; for GGCAACAGCAUCCUACUCUTT against Olfr652: -2.12 (active). For GGACAUUUAUCCCAUGACATT against Coro2b, the z-score was 0.814. The same measure for CCUAUCUUUUCCCUACAUGTT against Cyp4a31: 2.01 (active); for CCAGCAGUAAACUGGAAAUTT against Arhgap25: -1.53; for GGAUAUCCAAGUAAGGUGUTT against Mrpl9: -0.504. GGACAUUGAGUCAAAAAUCTT against Slc19a2: the z-score was -0.966. In the case of GGACGUAUAUCCUUUUAUGTT against Spaar, the z-score was -0.151. The same measure for CGCCAAAAGUUCUUGCCAUTT against Olfr618: -2.02 (active); for GCACCGUGUCGUUGACUUGTT against Trim56: 0.566. On to GGCCAACAUCUGCUAUGUCTT against Hao2, for which the z-score is -2.58 (active). With CCGGGUCAUUAUCUAUCAATT against Puf60, the z-score was -0.383.

With “CCUCAAUUGGAUAAAGAAGTT against Gzma”, the z-score was 1.7. Consider GGUCAUGAUCAAGACACAUTT against Tmem63c, for which the z-score was 0.371. The same measure for GGCGACACAUUAAAAUAGUTT against Mepe: 2.19 (active).

Turning to GGUGCUCAUGCAGGUCCAUTT against Slc25a25, the z-score was -0.356. With CGGUGACGACGGAAUUCUATT against Cpne4, the z-score is -1.42. For the sequence GGUGGAGAAACAAAUUAGUTT against Rab9, the z-score was 1.47. The same measure for UCACCCUGUUCGUAAUCAUTT against Olfr467: -0.17; for GGAUACACACAGAGAAUAUTT against Arhgef10l: 0.161. Take GGCAUUUGACUUUAUUGCATT against Nit1: the z-score is 3.54 (active). On to GGCAAUUCUCUGUAUCCACTT against Cyp2d34, for which the z-score was -0.358. With GCUGAUCAAAUUGGCCUGUTT against Olfr984, the z-score is -0.703. For GGAGGAAAAUGUCCUUGUUTT against Pth, the z-score is 0.25. Consider GGCUCUGGAAAAGAACAACTT against Sds, for which the z-score was 1.52. With CCACCUUUAUUCAAAAUCGTT against Mmp20 the figure was -0.451; with GGAAAUUUCAGAGCUCAAGTT against Trpc2, -2.81 (active); with GGAACUGGGUCCUCAUUCCTT against Capn1, -1.6. As for GCAACAUAUGGUAUACUGUTT against Mdm4, the z-score was 1.41. Turning to CCUAUGAUUCAGCAAUACUTT against Col17a1, the z-score is 0.677. Take GCAGUGAUCCAUGAGCCUATT against Eif5a: the z-score is 4.64 (active). With GCAUCGCUAAGUCCGUCUUTT against Aqp4 the figure was -0.1; with GGAUGAGAAAUACUUUCGGTT against C8a, 0.126. Take GGAUCUCUUUGUUAAUGGUTT against Mall: the z-score was 0.715. As to CCAAUGCAAGUGCUACAGUTT against Zfp277, the z-score is -2.64 (active). Take CGAAAUGACAGUGUUAUUCTT against Mpl: the z-score was 0.185. With GGAUAGUCUCCUCAAAGAATT against Trmt10b, the z-score was 0.7. As for GGUCCUUAAGUCCUUUGACTT against Cdr1os, the z-score was 0.894.
